Drawing on PubChem BioAssay (EPA / NIEHS), this text covers outcome and AC50 for 40 molecules.

Activity calls are given as the source filed them. How the source made its calls: active means hit-call score of the fitted dose curve at least 0.9, where 1 is the maximum; inactive means score below 0.9.

Read-out in this assay: Glutamate-cysteine ligase regulatory (GCLM), GCLM (gene 2730)
The experiment in a line: LTEA_HepaRG_GCLM: Life Technologies and Expression Analysis (LTEA) Assay for Glutamate-cysteine ligase regulatory (GCLM) using HepaRG (AID 2283500). The conditions noted are these: mRNA level, 48 h; actives raise or lower the signal. The protocol: LTEA_HepaRG is a cell based, multiplexed-readout assay that uses HepaRG, a human liver cell line, with measurements taken at 48 hours after chemical dosing on a 96-well plate.LTEA_HepaRG_GCLM is one of 102 assay component(s) measured in the LTEA HepaRG cell culture assay. It is a marker of Cell proliferation, survival, death.Data from the assay component LTEA_HepaRG_GCLM was analyzed into 1 endpoint. This assay endpoint, LTEA_HepaRG_GCLM, was analyzed with bidirectional fitting relative to DMSO as the negative control and baseline of activity. Using a type of inducible reporter, measures of mRNA induction for gain or loss-of-signal activity can be used to understand regulation of transcription factor activity. To generalize the intended target to other relatable targets, this assay endpoint is annotated to the ligase intended target family, where the subfamily is C-N ligase.
A total of 1060 chemcials from the ToxCast library were tested in eight-point concentration-response experiments. Cell culture and cytotoxicity assays were conducted at Thermo Fisher Scientific's Custom Services facility (Madison, WI). A single lot of human HepaRG cells (Thermo Fisher Scientific, Frederick, MD) was used for the cell culture experiments. 96-well format collagen type I coated plates of human HepaRG cells were prepared using established methods. Briefly, cryopreserved HepaRG cells were thawed, plated at a density of approximately 100,000 cells/well in HepaRG Thaw, Plate, and General Purpose media (HPRG770, Thermo Fisher Scientific), and incubated for 48 hours. 0.5% DMSO was selected as vehicle control to balance the requisite need of DMSO in HepaRG cultures to maintain differentiation (for example, baseline metabolism, proportions of hepatocytes vs. cholangiocytes), while enabling further hepatic receptor pathway activation (for example, PXR and CAR) in response to chemical exposure. 48 hours after plating, the culture medium was replaced with HepaRG Serum-Free Incudtion Media. Cells were exposed to each test chemical in duplicate and maintained in CO2 incubators for another 48 hours. Chemical plates were thawed to room temperature and 200x concentrations of treatment groups were prepared. 8-point conentration-reponse curves were made with the highest exposure at 100 uM, followed by half-log dilutions, all in 0.5% DMSO. Each test plate contained variouse controls, induction positive controls (1mM phenobarbital), cytotoxicity positive controls ([…] aflatoxin B1), vehicle controls (0.5% DMSO), and total lysis controls (0.5% DMSO). Cell morphology images were taken using an Essen IncuCyte FLR automated microscope, with six 96-well plates imaged in about 24 minutes. Images were captured and exported and JPEG files. Spent culture media was transfered to black-well plates for the LDH assay, and remaining media was sorted at -80 C for later use. Cells were treated with RLT buffer and frozen until shipped for gene expression analysis. Total RNA was isolated from the cell suspension in 75 uL of Buffer RLT (Qiagen, Germantown, MD 20874) by Quintiles/Expression Analysis (Durham, NC) using a custom isolation procedure. Total RNA from each plate well was transferred to a preamplification plate. Fluidigm's 96.96 Dynamic ArrayTM (Fluidigm, Amsterdam, the Netherlands) technology was used for gene expression analyses by quantitative reverse transcription polymerase chain reaction (qRT-PCR, performed by Quintiles/Expression Analysis, Durham, NC)89. Standard TaqManTM Assays (Applied Biosystems/ThermoFisher Scientific, Foster City, CA) were used to assess the expression of 93 genes selected based on their selectivity and sensitivity to important hepatic receptors known to be modulated by environmental chemicals; importance in human hepatocyte functionality; and hepatotoxicity. […]
As for `O=[N+]([O-])c1ccc(Cl)c(Cl)c1`, the molecule was classed as inactive.

With `Nc1cc2c3c(c1)C(c1ccccc1)=N[C@@H](NC(=O)c1cccnc1)C(=O)N3CC2`, the molecule was called inactive.

In the case of `O=C(O)C(Cl)Cl`, the molecule was called inactive.

By AC50 is commonly meant the midpoint of the concentration-response curve, whichever way the signal moves. Consider `ClC1=C(Cl)C2(Cl)C3C(Cl)C(Cl)CC3C1(Cl)C2(Cl)Cl` (stereo not given), for which the concentration at half-maximal activity (AC50) was 50 µM (active).

With `CN(C)C(=O)Cl`, the outcome was inactive.

`c1ccc(OP(Oc2ccccc2)Oc2ccccc2)cc1`: the outcome was inactive.

`CCOC(=O)c1ccccc1C(=O)OCC`: the result was inactive.

In the case of `CCC1(c2ccccc2)C(=O)N=C(O)NC1=O` (stereo not given), the molecule was classed as inactive.

For `CCCCN(CCCC)N=O`, the call was inactive.

Regarding `CCCN(CCC)c1c([N+](=O)[O-])cc(C(C)C)cc1[N+](=O)[O-]`, the half-maximal activity concentration (AC50) was 9.92 µM (active).

For `O=P(Oc1ccccc1)(Oc1ccccc1)Oc1ccccc1`, the half-maximal activity concentration (AC50) is 50 µM (active).

Regarding `OCC1CO1` (stereo not given), the molecule was classed as inactive.

Turning to `CCCCN(CCCC)SN(C)C(=O)Oc1cccc2c1OC(C)(C)C2`, the outcome was inactive.

Regarding `CCOP(=S)(Oc1ccc([N+](=O)[O-])cc1)c1ccccc1` (stereo not given), the outcome was inactive.

Regarding `Cc1ccc(O)cc1C`, the molecule was classed as inactive.

As for `ClC(Cl)c1ccccc1`, the molecule was called inactive.

Take `CCCCc1ccccc1`: the molecule was classed as inactive.

For `c1nc[nH]n1`, the call was inactive.

`COCCOCCO`: the molecule was called inactive.

With `c1ccc2c(c1)Nc1ccccc1S2`, the result was inactive.

As to `c1cc2c3c(cccc3c1)CC2`, the result was inactive.

For the molecule `Nc1ccc2ccccc2c1`, the molecule was called inactive.

Regarding `CC(C)(C)c1ccc(O)cc1`, the molecule was called inactive.

Regarding `Cc1ccc([N+](=O)[O-])cc1C`, the molecule was called inactive.

On to `O=C(O)C1C(C(=O)O)C2(Cl)C(Cl)=C(Cl)C1(Cl)C2(Cl)Cl` (stereo not given), for which the molecule was classed as inactive.

`O=P1(N(CCCl)CCCl)NCCCO1` (stereo not given): the molecule was classed as inactive.

Regarding `CSC(C)(C)C=NO`, the molecule was called inactive.

`CC(Cc1ccc(OCC(=O)O)cc1)NCC(O)c1csc(C(F)(F)F)n1` (stereo not given): the result was inactive.

On to `ClC(Cl)(Cl)c1ccccc1`, for which the molecule was classed as inactive.

Take `Cc1ccc(N)cc1N`: the molecule was called inactive.

With `CCOc1ccc(C(C)(C)COCc2cccc(Oc3ccccc3)c2)cc1`, the result was inactive.

With `CCNc1nc(Cl)nc(NC(C)(C)C)n1`, the result was inactive.

As to `Nc1ccc(Cl)cc1`, the call was inactive.

On to `Cc1cccc(N)c1`, for which the molecule was called inactive.

With `CCN(CC)c1ccccc1`, the outcome was inactive.

For the molecule `CCOS(=O)(=O)OCC`, the call was inactive.

Consider `CCOP(=S)(OCC)SCSCC`, for which the molecule was classed as inactive.

`CCC(C)(C)c1ccc(O)cc1`: the molecule was called inactive.

As for `CC(C)(C)OOC(C)(C)C`, the molecule was classed as inactive.

For the molecule `CC(Cl)(Cl)C(=O)O`, the call was inactive.
